Among the test systems are SK-MEL-2 melanoma; EKVX NSCLC; SN12C renal; UO-31 renal; TK-10 renal; ACHN renal; CAKI-1 renal; A498 renal; CCRF-CEM leukemia; MOLT-4 leukemia; SR leukemia; RPMI-8226 leukemia; OVCAR-8 ovarian; OVCAR-5 ovarian; SK-OV-3 ovarian; IGROV1 ovarian; HS 578T breast; NCI/ADR-RES ovarian; OVCAR-3 ovarian.
Holding throughout (test): NCI-60 one-dose screen, 48 h (100 = growth as untreated, 0 = no growth, -100 = all killed)
Common to all, as to details: 10 µM unless noted

Compounds without any hit were thinned out: in the full panel of roughly 83,000, 20% have a hit.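 Results are percent growth after 48 hours of single-concentration exposure. 100 means growth as in untreated cells, lower positive values show inhibition; negative values down to -100 show cell death.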 Unmarked numbers belong to inactive results. The source made the active and inactive calls. How the source made its calls: active means growth percent below 10; inactive means the rest.

Turning to `O=S(=O)(NCc1ccccc1)c1ncnc2nc[nH]c12`, the growth with SK-MEL-2 melanoma was 118%; in the assay on EKVX NSCLC, 111%; in the assay on SN12C renal it was 108%; with UO-31 renal, 93.8%; with TK-10 renal it was 115%; with ACHN renal, 105%. Besides, the growth in the assay with CAKI-1 renal was 104%; with A498 renal it was 124%; in the assay with CCRF-CEM leukemia it was 83.1%; with MOLT-4 leukemia it was 93.3%; in the assay with SR leukemia, 105%; in the assay on RPMI-8226 leukemia it was 99.2%. For the same molecule, the growth was 87.2% in the assay on OVCAR-8 ovarian; 106% in the assay with OVCAR-5 ovarian; 108% in the assay on SK-OV-3 ovarian; 119% in the assay on IGROV1 ovarian; 116% in the assay on HS 578T breast; 97.4% in the assay on NCI/ADR-RES ovarian.

For the molecule `C#C[C@]1(O)CC[C@H]2[C@@H]3CC=C4c5nc(N)sc5CC[C@]4(C)[C@H]3CC[C@@]21C`, the growth in the assay with SK-MEL-2 melanoma was 58.8%; with EKVX NSCLC, 53.7%; with SN12C renal, 82.2%; in the assay with UO-31 renal, 90.4%; in the assay with TK-10 renal it was 80.4%; in the assay with ACHN renal, 79.6%. The growth in the assay on CAKI-1 renal was 54.9%; with A498 renal it was 36.4%; in the assay with CCRF-CEM leukemia, 77.7%; in the assay on MOLT-4 leukemia, 36.9%; with SR leukemia, 23.6%; in the assay with RPMI-8226 leukemia it was -7.97% (active). Also, the growth in the assay with OVCAR-8 ovarian was 85.3%; in the assay on OVCAR-5 ovarian, 88.5%; in the assay on IGROV1 ovarian, 71.8%; in the assay with OVCAR-3 ovarian, 47.2%; in the assay with HS 578T breast, 6.1% (active); with NCI/ADR-RES ovarian, 62.1%.

`O=C(O)CSCc1nnc2n(Cc3ccccc3)c(=O)c3c4c(sc3n12)CCCC4`: the growth is 79.3% in the assay with SK-MEL-2 melanoma; 93.2% in the assay with EKVX NSCLC; 96% in the assay on SN12C renal; 90.2% in the assay on UO-31 renal; 127% in the assay on TK-10 renal; 89.3% in the assay on ACHN renal. The growth with CAKI-1 renal was 99.2%; in the assay on A498 renal, 112%; in the assay on CCRF-CEM leukemia, 81%; in the assay with MOLT-4 leukemia it was 71.8%; with SR leukemia, 75.6%; in the assay on RPMI-8226 leukemia, 76.9%. Besides, the growth in the assay with OVCAR-8 ovarian is 92.6%; in the assay with OVCAR-5 ovarian, 94.1%; with SK-OV-3 ovarian it was 106%; with OVCAR-3 ovarian it was 107%; in the assay on HS 578T breast, 99.1%; with NCI/ADR-RES ovarian, 96.6%.

`CCN(CC)CCCCCCNc1cccc2cc(Br)cnc12`: the growth with SK-MEL-2 melanoma is 21.7%; with EKVX NSCLC, 93.1%; with SN12C renal, 104%; in the assay on UO-31 renal, 61%; with TK-10 renal, 58.7%; in the assay with ACHN renal it was 104%. The growth was 62.3% in the assay with CAKI-1 renal; 86.3% in the assay with A498 renal; 57% in the assay with CCRF-CEM leukemia; 9.09% (active) in the assay on MOLT-4 leukemia; 28.4% in the assay on SR leukemia; 68% with RPMI-8226 leukemia. Also, the growth is 80.2% in the assay on OVCAR-8 ovarian; 117% in the assay with OVCAR-5 ovarian; 111% in the assay on SK-OV-3 ovarian; 60% with IGROV1 ovarian; 84.2% in the assay with OVCAR-3 ovarian; 79.9% in the assay with NCI/ADR-RES ovarian.

For `C=C(C)[C@@H]1CC[C@]2(C)[C@H](CC=C3[C@@H]4[C@@H](C)[C@H](C)CC[C@]4(C(N)=O)CC[C@]32C)[C@@]1(C)CCC#N`, the growth in the assay on SK-MEL-2 melanoma was -62.5% [100 µM] (active); in the assay on EKVX NSCLC it was 11.8% [100 µM]; in the assay with SN12C renal, -75.7% [100 µM] (active); in the assay with UO-31 renal, -91.5% [100 µM] (active); in the assay on TK-10 renal it was -10.2% [100 µM] (active); in the assay with ACHN renal, -1.6% [100 µM] (active). In addition, the growth was 6.4% [100 µM] (active) in the assay with CAKI-1 renal; -33.6% [100 µM] (active) in the assay on A498 renal; -7.62% [100 µM] (active) in the assay with CCRF-CEM leukemia; -1.01% [100 µM] (active) in the assay with MOLT-4 leukemia; 30.2% [100 µM] in the assay on SR leukemia; -21.1% [100 µM] (active) in the assay with RPMI-8226 leukemia. Also, the growth was 3.49% [100 µM] (active) in the assay on OVCAR-8 ovarian; 1.03% [100 µM] (active) in the assay on OVCAR-5 ovarian; 5.31% [100 µM] (active) in the assay on SK-OV-3 ovarian; 7.81% [100 µM] (active) with IGROV1 ovarian; 5.08% [100 µM] (active) with HS 578T breast.

On to `COc1ccc2c(c1)C(C)Cc1c(Cl)nc(C)nc1N2C` (stereo not given), for which the growth was 37.3% in the assay with SK-MEL-2 melanoma; 34.4% in the assay on EKVX NSCLC; 32.6% in the assay with SN12C renal; 50.9% in the assay on UO-31 renal; 44.4% in the assay on TK-10 renal; 55.2% in the assay with ACHN renal. The growth was 25.4% in the assay with CAKI-1 renal; -5.78% (active) in the assay with A498 renal; 14.7% in the assay with CCRF-CEM leukemia; 20.3% in the assay on MOLT-4 leukemia; 14.6% in the assay on SR leukemia; 29.4% in the assay with RPMI-8226 leukemia. Also, the growth was 24.2% in the assay with OVCAR-8 ovarian; 56.2% in the assay on OVCAR-5 ovarian; 19.1% in the assay with SK-OV-3 ovarian; 55.7% in the assay on IGROV1 ovarian; 6.18% (active) with OVCAR-3 ovarian; 27.3% with HS 578T breast. Moreover, the growth in the assay with NCI/ADR-RES ovarian is 4.74% (active).

For `CC(=O)O.CC(=O)O.O.[Fe]`, the growth was 109% in the assay with SK-MEL-2 melanoma; 147% with EKVX NSCLC; 95.2% with SN12C renal; 89% in the assay on UO-31 renal; 105% in the assay on TK-10 renal; 107% in the assay on ACHN renal. Moreover, the growth in the assay with CAKI-1 renal was 130%; in the assay with A498 renal, 89.8%; in the assay on CCRF-CEM leukemia it was 131%; in the assay on MOLT-4 leukemia, 116%; with SR leukemia it was 124%; in the assay with RPMI-8226 leukemia it was 135%. Besides, the growth with OVCAR-8 ovarian was 99.1%; in the assay with OVCAR-5 ovarian, 105%; with SK-OV-3 ovarian, 94.1%; with IGROV1 ovarian it was 106%; in the assay with OVCAR-3 ovarian, 108%; in the assay on HS 578T breast, 93.2%. In the assay with NCI/ADR-RES ovarian, the growth was 102%.

Take `CCOC(=O)c1nn(C2CCCCO2)c2ccc(NC(=O)CSc3nc4ccccc4c(=O)[nH]3)cc12` (stereo not given): the growth in the assay on SK-MEL-2 melanoma was 105%; in the assay on EKVX NSCLC it was 102%; in the assay on SN12C renal it was 87%; with UO-31 renal, 79.6%; in the assay with TK-10 renal, 108%; in the assay with ACHN renal it was 93.6%. Further, the growth in the assay on CAKI-1 renal is 77.7%; in the assay on A498 renal, 69.7%; in the assay on CCRF-CEM leukemia, 93.1%; in the assay with MOLT-4 leukemia, 103%; in the assay on SR leukemia it was 113%; in the assay on RPMI-8226 leukemia, 101%. Further, the growth in the assay on OVCAR-8 ovarian was 98.1%; in the assay on OVCAR-5 ovarian it was 115%; with IGROV1 ovarian, 101%; in the assay with OVCAR-3 ovarian it was 106%; with HS 578T breast, 51.6%; with NCI/ADR-RES ovarian it was 107%.
